Source: PMC11006913
Residue numbers refer to the chain shown, from its start.

What was measured:
Test in all cases: PBM; 200 nM protein, PBS
Conditions in all cases: dsDNA, one strand shown
NKX2-6 [1] = biological target: T1, NKX2-6 (Homo sapiens, UniProt A6NCS4 118-204, R150C)
T1 sequence: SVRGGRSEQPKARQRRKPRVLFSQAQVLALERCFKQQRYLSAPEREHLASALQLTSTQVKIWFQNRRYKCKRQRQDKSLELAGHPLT

NKX2-6 [2] = biological target: T2, NKX2-6 (Homo sapiens, UniProt A6NCS4 118-204)
T2 sequence: T1 sequence with C33R

NKX2-6 [3] = biological target: T3, NKX2-6 (Homo sapiens, UniProt A6NCS4 118-204, F151L)
T3 sequence: T1 sequence with C33R, F34L

HOXC9 [4] = biological target: HOXC9 (Homo sapiens, UniProt P31274 178-260)
MSX2 [5] = biological target: MSX2 (Homo sapiens, UniProt P35548 130-214)
HOXC9 [6] = biological target: HOXC9 (Homo sapiens, UniProt P31274 178-260, R222W)
MSX2 [7] = biological target: MSX2 (Homo sapiens, UniProt P35548 130-214, F161Y)
NKX3-2 [8] = biological target: NKX3-2 (Homo sapiens, UniProt P78367 192-278, P234S)
NKX3-2 [9] = biological target: NKX3-2 (Homo sapiens, UniProt P78367 192-278)
PROP1 [10] = biological target: PROP1 (Homo sapiens, UniProt O75360 56-141)
PROP1 [11] = biological target: PROP1 (Homo sapiens, UniProt O75360 56-141, R99H)
PROP1 [12] = biological target: PROP1 (Homo sapiens, UniProt O75360 56-141, F88S)
HOXD13 [13] = biological target: HOXD13 (Homo sapiens, UniProt P35453 263-343, T313R)
HOXD13 [14] = biological target: HOXD13 (Homo sapiens, UniProt P35453 263-343)
HOXD13 [15] = biological target: HOXD13 (Homo sapiens, UniProt P35453 263-343, T313A)
MSX2 [16] = biological target: MSX2 (Homo sapiens, UniProt P35548 130-214, R199I)
HOXA2 = HOXA2 (Homo sapiens, UniProt O43364 129-215, R185K)
ALX1 [17] = biological target: ALX1 (Homo sapiens, UniProt Q15699 118-204, L144V)
ALX1 [18] = biological target: ALX1 (Homo sapiens, UniProt Q15699 118-204, L144R)
ALX1 [19] = biological target: ALX1 (Homo sapiens, UniProt Q15699 118-204)
Sequence of ALX1 (Homo sapiens, UniProt Q15699 118-204) (Q15699 118-204): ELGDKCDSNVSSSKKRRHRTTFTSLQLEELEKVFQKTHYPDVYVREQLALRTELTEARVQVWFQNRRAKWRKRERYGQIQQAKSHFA

Sequence of MSX2 (Homo sapiens, UniProt P35548 130-214) (P35548 130-214): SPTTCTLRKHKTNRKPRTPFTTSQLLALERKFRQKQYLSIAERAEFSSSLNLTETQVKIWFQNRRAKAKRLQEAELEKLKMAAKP
Sequence of MSX2 (Homo sapiens, UniProt P35548 130-214, F161Y) (P35548 130-214 F161Y): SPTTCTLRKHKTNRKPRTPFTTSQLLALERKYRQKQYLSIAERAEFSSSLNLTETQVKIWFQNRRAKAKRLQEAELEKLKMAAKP
Sequence of MSX2 (Homo sapiens, UniProt P35548 130-214, R199I) (P35548 130-214 R199I): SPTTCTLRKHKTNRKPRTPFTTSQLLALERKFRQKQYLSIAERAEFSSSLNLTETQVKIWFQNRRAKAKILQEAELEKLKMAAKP
Sequence of HOXC9 (Homo sapiens, UniProt P31274 178-260) (P31274 178-260): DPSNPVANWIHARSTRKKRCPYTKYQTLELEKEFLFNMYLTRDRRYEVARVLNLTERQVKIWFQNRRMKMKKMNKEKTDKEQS
Sequence of HOXC9 (Homo sapiens, UniProt P31274 178-260, R222W) (P31274 178-260 R222W): as the sequence (P31274 178-260) above, with R45W counted along it
Sequence of ALX1 (Homo sapiens, UniProt Q15699 118-204, L144V) (Q15699 118-204 L144V): as the sequence (Q15699 118-204) above, with L27V counted along it
Sequence of HOXD13 (Homo sapiens, UniProt P35453 263-343) (P35453 263-343): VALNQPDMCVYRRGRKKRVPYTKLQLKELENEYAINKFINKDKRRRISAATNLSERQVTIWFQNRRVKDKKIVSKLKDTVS
Sequence of HOXA2 (O43364 129-215 R185K): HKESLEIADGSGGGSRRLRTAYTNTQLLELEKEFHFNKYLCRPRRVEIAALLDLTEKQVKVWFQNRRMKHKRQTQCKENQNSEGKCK
Sequence of NKX3-2 (Homo sapiens, UniProt P78367 192-278, P234S) (P78367 192-278 P234S): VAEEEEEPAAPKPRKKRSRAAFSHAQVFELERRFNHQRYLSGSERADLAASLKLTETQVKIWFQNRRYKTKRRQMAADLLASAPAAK
Sequence of PROP1 (Homo sapiens, UniProt O75360 56-141, R99H) (O75360 56-141 R99H): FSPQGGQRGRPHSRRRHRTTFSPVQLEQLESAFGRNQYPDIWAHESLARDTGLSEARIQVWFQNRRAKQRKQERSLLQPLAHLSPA
Sequence of HOXD13 (Homo sapiens, UniProt P35453 263-343, T313A) (P35453 263-343 T313A): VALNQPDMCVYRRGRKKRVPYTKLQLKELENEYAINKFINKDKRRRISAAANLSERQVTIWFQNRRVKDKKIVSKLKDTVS
Sequence of PROP1 (Homo sapiens, UniProt O75360 56-141) (O75360 56-141): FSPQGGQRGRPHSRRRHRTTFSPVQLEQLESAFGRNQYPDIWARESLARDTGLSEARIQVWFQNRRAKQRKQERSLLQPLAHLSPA
Sequence of NKX3-2 (Homo sapiens, UniProt P78367 192-278) (P78367 192-278): as the sequence (P78367 192-278 P234S) above, with S43P counted along it
Sequence of PROP1 (Homo sapiens, UniProt O75360 56-141, F88S) (O75360 56-141 F88S): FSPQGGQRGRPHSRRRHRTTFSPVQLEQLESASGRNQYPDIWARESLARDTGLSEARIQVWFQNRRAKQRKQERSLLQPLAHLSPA
Sequence of ALX1 (Homo sapiens, UniProt Q15699 118-204, L144R) (Q15699 118-204 L144R): as the sequence (Q15699 118-204) above, with L27R counted along it
Sequence of HOXD13 (Homo sapiens, UniProt P35453 263-343, T313R) (P35453 263-343 T313R): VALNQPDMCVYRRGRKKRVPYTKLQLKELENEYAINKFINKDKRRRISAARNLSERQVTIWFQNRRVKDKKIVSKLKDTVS

Sequence: AAAGTGCA
- binding signal (NKX2-6 [1]): 11.2 upbm affinity estimate (log intensity, higher = more binding, comparable within an allelic series)
- binding signal (NKX2-6 [2]): 12.2 upbm affinity estimate (log intensity, higher = more binding, comparable within an allelic series)
- binding signal (NKX2-6 [3]): 10.1 upbm affinity estimate (log intensity, higher = more binding, comparable within an allelic series)

Sequence: ACCCTTAT
- binding signal (HOXC9 [4]): 10.8 upbm affinity estimate (log intensity, higher = more binding, comparable within an allelic series)
- binding signal (MSX2 [5]): 10.8 upbm affinity estimate (log intensity, higher = more binding, comparable within an allelic series)
- binding signal (HOXC9 [6]): 10.2 upbm affinity estimate (log intensity, higher = more binding, comparable within an allelic series)
- binding signal (MSX2 [7]): 10.7 upbm affinity estimate (log intensity, higher = more binding, comparable within an allelic series)

Sequence: AAGTGGCA
- binding signal (NKX2-6 [1]): 11.6 upbm affinity estimate (log intensity, higher = more binding, comparable within an allelic series)
- binding signal (NKX3-2 [8]): 12.6 upbm affinity estimate (log intensity, higher = more binding, comparable within an allelic series)
- binding signal (NKX3-2 [9]): 12.7 upbm affinity estimate (log intensity, higher = more binding, comparable within an allelic series)

Sequence: AGCCCCCG
- binding signal (NKX2-6 [1]): 9.1 upbm affinity estimate (log intensity, higher = more binding, comparable within an allelic series)
- binding signal (PROP1 [10]): 6.76 upbm affinity estimate (log intensity, higher = more binding, comparable within an allelic series)
- binding signal (PROP1 [11]): 6.62 upbm affinity estimate (log intensity, higher = more binding, comparable within an allelic series)
- binding signal (PROP1 [12]): 6.15 upbm affinity estimate (log intensity, higher = more binding, comparable within an allelic series)

Sequence: ATTGCGCA
- binding signal (HOXC9 [4]): 10.8 upbm affinity estimate (log intensity, higher = more binding, comparable within an allelic series)
- binding signal (HOXC9 [6]): 10.1 upbm affinity estimate (log intensity, higher = more binding, comparable within an allelic series)

Sequence: ACCCTGCC
- binding signal (NKX2-6 [1]): 9.52 upbm affinity estimate (log intensity, higher = more binding, comparable within an allelic series)
- binding signal (HOXD13 [13]): 9.6 upbm affinity estimate (log intensity, higher = more binding, comparable within an allelic series)
- binding signal (HOXD13 [14]): 9.65 upbm affinity estimate (log intensity, higher = more binding, comparable within an allelic series)
- binding signal (HOXD13 [15]): 9.68 upbm affinity estimate (log intensity, higher = more binding, comparable within an allelic series)

Sequence: ATACATAA
- binding signal (MSX2 [16]): 11 upbm affinity estimate (log intensity, higher = more binding, comparable within an allelic series)
- binding signal (MSX2 [5]): 11.6 upbm affinity estimate (log intensity, higher = more binding, comparable within an allelic series)
- binding signal (MSX2 [7]): 11.4 upbm affinity estimate (log intensity, higher = more binding, comparable within an allelic series)

Sequence: TAATCAAA
- binding signal (MSX2 [16]): 11.1 upbm affinity estimate (log intensity, higher = more binding, comparable within an allelic series)
- binding signal (MSX2 [5]): 12.4 upbm affinity estimate (log intensity, higher = more binding, comparable within an allelic series)
- binding signal (MSX2 [7]): 12.1 upbm affinity estimate (log intensity, higher = more binding, comparable within an allelic series)

Sequence: CGCCCACG
- binding signal (MSX2 [16]): 9.47 upbm affinity estimate (log intensity, higher = more binding, comparable within an allelic series)
- binding signal (MSX2 [5]): 9.54 upbm affinity estimate (log intensity, higher = more binding, comparable within an allelic series)
- binding signal (MSX2 [7]): 9.52 upbm affinity estimate (log intensity, higher = more binding, comparable within an allelic series)

Sequence: ATGATTAC
- binding signal (MSX2 [16]): 10.9 upbm affinity estimate (log intensity, higher = more binding, comparable within an allelic series)

Sequence: GGTAATCA
- binding signal (MSX2 [16]): 11 upbm affinity estimate (log intensity, higher = more binding, comparable within an allelic series)
- binding signal (HOXA2): 13.3 upbm affinity estimate (log intensity, higher = more binding, comparable within an allelic series)

Sequence: CACGGTCG
- binding signal (MSX2 [16]): 9.6 upbm affinity estimate (log intensity, higher = more binding, comparable within an allelic series)
- binding signal (MSX2 [5]): 9.56 upbm affinity estimate (log intensity, higher = more binding, comparable within an allelic series)
- binding signal (MSX2 [7]): 9.58 upbm affinity estimate (log intensity, higher = more binding, comparable within an allelic series)

Sequence: CCTGACTC
- binding signal (MSX2 [16]): 9.6 upbm affinity estimate (log intensity, higher = more binding, comparable within an allelic series)
- binding signal (MSX2 [5]): 9.49 upbm affinity estimate (log intensity, higher = more binding, comparable within an allelic series)
- binding signal (MSX2 [7]): 9.54 upbm affinity estimate (log intensity, higher = more binding, comparable within an allelic series)

Sequence: CTAATCAA
- binding signal (MSX2 [16]): 11 upbm affinity estimate (log intensity, higher = more binding, comparable within an allelic series)

Sequence: GCAATCAA
- binding signal (MSX2 [16]): 10.9 upbm affinity estimate (log intensity, higher = more binding, comparable within an allelic series)

Sequence: CCACTGGC
- binding signal (MSX2 [16]): 9.65 upbm affinity estimate (log intensity, higher = more binding, comparable within an allelic series)
- binding signal (MSX2 [5]): 9.69 upbm affinity estimate (log intensity, higher = more binding, comparable within an allelic series)
- binding signal (MSX2 [7]): 9.68 upbm affinity estimate (log intensity, higher = more binding, comparable within an allelic series)

Sequence: GAGGTGGC
- binding signal (MSX2 [16]): 9.4 upbm affinity estimate (log intensity, higher = more binding, comparable within an allelic series)
- binding signal (ALX1 [17]): 6.34 upbm affinity estimate (log intensity, higher = more binding, comparable within an allelic series)
- binding signal (ALX1 [18]): 6.43 upbm affinity estimate (log intensity, higher = more binding, comparable within an allelic series)
- binding signal (MSX2 [5]): 9.42 upbm affinity estimate (log intensity, higher = more binding, comparable within an allelic series)
- binding signal (MSX2 [7]): 9.41 upbm affinity estimate (log intensity, higher = more binding, comparable within an allelic series)
- binding signal (ALX1 [19]): 6.4 upbm affinity estimate (log intensity, higher = more binding, comparable within an allelic series)
